According to PubChem BioAssay:
A number with no mark means an inactive call. For some of these results: Measured potencies and affinities stand elsewhere. Activity calls are given as the source filed them. Unless noted, no rule for the calls is given here.

Columns and labels:
[1] = antimalarial activity against Dd2 strain (AID 2302;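 active = growth inhibition above 50% at the single 2 µM test dose, taken to imply half-maximal potency below 2 µM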;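 also: 0% = DMSO untreated growth and 100% = chloroquine plus artemisinin killed control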); conditions: P. falciparum Dd2 in RBCs, LDH growth readout, 72 h; at 2 µM; active compounds read high
[2] = HepG2 cytotoxicity, primary screen, cytotoxicity control for P. falciparum antimalarial project, cell-based, ATP luminescence (AID 2303;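 active = inhibition above 50%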;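 also: 0% = DMSO wells and 100% = digitonin-killed cells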); conditions: HepG2 viability, 24-48 h, at 10 µM, active compounds read high
[3] = biological target: L-lactate dehydrogenase (Plasmodium falciparum (isolate CDC / Honduras)) (UniProt Q27743); assay: PfLDH activity inhibition – cell lysate, 3D7 strain, counter-screen for P. falciparum growth inhibition project (AID 2304);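 also: 0% = vehicle and 100% = reference inhibitor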; conditions: P. falciparum 3D7 crude extract, LDH APAD/NBT absorbance; at 2 µM; active compounds read high
L-lactate dehydrogenase (Plasmodium falciparum (isolate CDC / Honduras)), sequence (Q27743 whole entry, looked up): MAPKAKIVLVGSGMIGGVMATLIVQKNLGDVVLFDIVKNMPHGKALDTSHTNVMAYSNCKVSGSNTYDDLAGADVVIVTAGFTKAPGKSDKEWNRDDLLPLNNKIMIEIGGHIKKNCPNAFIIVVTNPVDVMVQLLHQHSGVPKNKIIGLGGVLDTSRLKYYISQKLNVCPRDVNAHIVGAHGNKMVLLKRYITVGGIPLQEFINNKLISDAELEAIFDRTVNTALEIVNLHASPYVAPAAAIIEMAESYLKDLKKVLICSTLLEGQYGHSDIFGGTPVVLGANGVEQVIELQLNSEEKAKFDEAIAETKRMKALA

[4] = inhibition of 3D7 malaria parasite growth – strain 3D7 (AID 2306);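 also: 0% = DMSO wells and 100% = chloroquine plus artemisinin control wells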; conditions: P. falciparum 3D7 erythrocytic growth, LDH absorbance, 72 h; at 2 µM; active compounds read high
[5] = biological target: Calcium-dependent protein kinase 1 (Plasmodium falciparum (isolate 3D7)) (UniProt P62344); assay: PfCDPK1 kinase inhibitors, biochemical, TCAMS library (AID 1159585; cut-off not given, nearly all actives have IC50 up to about 0.98 µM;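 also: inhibitors leave more ATP so luminescence rises with inhibition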); conditions: recombinant PfCDPK1, Kinase-Glo ATP depletion luminescence
Calcium-dependent protein kinase 1 (Plasmodium falciparum (isolate 3D7)), sequence (P62344 whole entry, looked up): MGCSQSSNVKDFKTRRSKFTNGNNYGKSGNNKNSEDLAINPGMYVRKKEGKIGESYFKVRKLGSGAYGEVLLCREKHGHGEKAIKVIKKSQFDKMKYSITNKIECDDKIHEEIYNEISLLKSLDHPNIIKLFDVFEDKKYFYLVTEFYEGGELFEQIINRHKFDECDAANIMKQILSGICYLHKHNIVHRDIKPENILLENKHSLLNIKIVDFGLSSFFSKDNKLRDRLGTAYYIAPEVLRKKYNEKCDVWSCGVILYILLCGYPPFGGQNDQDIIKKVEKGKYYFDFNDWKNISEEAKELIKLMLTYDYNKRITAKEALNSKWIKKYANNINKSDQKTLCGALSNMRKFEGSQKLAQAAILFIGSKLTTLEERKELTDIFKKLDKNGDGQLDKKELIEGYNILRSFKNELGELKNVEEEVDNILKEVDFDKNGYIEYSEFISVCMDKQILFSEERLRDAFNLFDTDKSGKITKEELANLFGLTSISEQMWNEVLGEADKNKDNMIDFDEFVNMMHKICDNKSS

[6] = biological target: Plasmodium falciparum protein kinase 6 (PK6, PF3D7_1337100) (UniProt Q8IDW1); assay: PfPK6 kinase inhibitors, biochemical, TCAMS library (AID 1159586); conditions: recombinant PfPK6, Kinase-Glo ATP depletion luminescence
Plasmodium falciparum protein kinase 6 (PK6, PF3D7_1337100), sequence (Q8IDW1 1-305): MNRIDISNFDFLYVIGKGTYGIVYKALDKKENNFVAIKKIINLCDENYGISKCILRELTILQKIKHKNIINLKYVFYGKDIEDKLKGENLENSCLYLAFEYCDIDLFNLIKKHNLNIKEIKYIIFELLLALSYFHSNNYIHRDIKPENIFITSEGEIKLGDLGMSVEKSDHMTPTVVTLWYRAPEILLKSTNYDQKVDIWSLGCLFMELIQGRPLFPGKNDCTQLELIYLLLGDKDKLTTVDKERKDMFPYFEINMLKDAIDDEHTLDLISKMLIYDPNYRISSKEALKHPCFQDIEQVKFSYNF

[7] = biological target: Protein kinase 7 (PK7), Plasmodium falciparum 3D7 (PF3D7_0213400) (UniProt Q7YTF7); assay: inhibition of Plasmodium PK7 catalytic activity – biochemical, TCAMS antimalarial set, Kinase-Glo luminescence (AID 1159587); conditions: recombinant PfPK7, Kinase-Glo ATP depletion luminescence
Protein kinase 7 (PK7), Plasmodium falciparum 3D7 (PF3D7_0213400), sequence (Q7YTF7 1-343): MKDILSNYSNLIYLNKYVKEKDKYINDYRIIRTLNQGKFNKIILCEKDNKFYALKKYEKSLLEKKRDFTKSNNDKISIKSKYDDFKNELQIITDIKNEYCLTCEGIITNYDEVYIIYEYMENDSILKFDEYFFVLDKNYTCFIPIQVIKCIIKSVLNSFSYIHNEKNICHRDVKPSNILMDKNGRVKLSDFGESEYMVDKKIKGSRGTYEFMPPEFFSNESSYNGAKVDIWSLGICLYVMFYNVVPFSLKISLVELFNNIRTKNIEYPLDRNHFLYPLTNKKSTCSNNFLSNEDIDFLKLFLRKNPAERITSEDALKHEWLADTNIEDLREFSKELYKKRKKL

[8] = biological target: Calcium-dependent protein kinase 4 (Plasmodium falciparum (isolate 3D7)) (UniProt Q8IBS5); assay: PfCDPK4 kinase inhibitors, biochemical, TCAMS library (AID 1159588; cut-off not given, nearly all actives have IC50 up to about 0.91 µM); conditions: recombinant PfCDPK4, Kinase-Glo ATP depletion luminescence
Calcium-dependent protein kinase 4 (Plasmodium falciparum (isolate 3D7)), sequence (Q8IBS5 whole entry, looked up): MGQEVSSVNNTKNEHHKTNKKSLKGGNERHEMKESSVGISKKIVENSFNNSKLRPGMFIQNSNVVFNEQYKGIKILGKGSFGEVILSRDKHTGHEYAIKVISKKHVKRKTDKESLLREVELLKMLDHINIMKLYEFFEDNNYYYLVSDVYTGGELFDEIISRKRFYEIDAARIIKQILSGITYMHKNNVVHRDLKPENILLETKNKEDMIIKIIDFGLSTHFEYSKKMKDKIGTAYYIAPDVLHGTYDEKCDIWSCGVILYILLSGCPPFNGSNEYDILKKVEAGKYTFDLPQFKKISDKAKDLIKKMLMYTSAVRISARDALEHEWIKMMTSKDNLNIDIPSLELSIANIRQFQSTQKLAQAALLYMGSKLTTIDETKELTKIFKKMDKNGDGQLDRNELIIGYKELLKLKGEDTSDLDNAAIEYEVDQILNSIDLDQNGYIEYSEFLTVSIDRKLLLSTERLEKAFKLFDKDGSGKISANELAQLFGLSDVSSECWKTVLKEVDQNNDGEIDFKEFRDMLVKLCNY

Row | Structure (SMILES) | growth inhibition [1] | inhibition [2] | inhibition [3] | growth inhibition [4] | outcome [5] | outcome [6] | outcome [7] | outcome [8]
1 | CO/C=C(/C(=O)OC)c1ccccc1Oc1cc(Oc2ccccc2C#N)ncn1 | 98% (active) | 7% | 3% | 98% (active) | inactive | inactive | inactive | inactive
2 | COc1c(F)cc(CC(C)NCC(O)c2cccc(Cl)c2)cc1F (centres undefined) | 86% (active) | 0% | 0% | 93% (active) | inactive | inactive | inactive | inactive
3 | CCN(CC)CCOC(=O)C(OC)(c1ccccc1)c1ccccc1 | 6% | -4% | 2% | 97% (active) | inactive | inactive | inactive | inactive
4 | Cc1ccc(CC(C)(C)NCC(O)c2cccc(C(F)(F)F)c2)cc1 (centres undefined) | 92% (active) | 19% | 2% | 97% (active) | inactive | inactive | inactive | inactive
5 | Cc1ccc2c(C3=CCN(CCCCC4(C)C(=O)Nc5ccccc54)CC3)c(C)[nH]c2c1 (centres undefined) | 91% (active) | 9% | -3% | 95% (active) | inactive | inactive | inactive | inactive
6 | COc1cccc(C(=O)C2CC2CN2CC=C(c3c(C)[nH]c4ccccc34)CC2)c1 (centres undefined) | 87% (active) | 13% | -8% | 92% (active) | inactive | inactive | inactive | inactive
7 | CC[C@H]1CN2CC[C@@H]1C[C@H]2[C@H](O)c1cc(N2CCOCC2)nc2ccc(OC)cc12 | 99% (active) | 10% | 3% | 99% (active) | inactive | inactive | inactive | inactive
8 | CNCCCCCCc1ccc(CC(C)NCC(O)c2cccc(Cl)c2)cc1 (centres undefined) | 76% (active) | 22% | 4% | 94% (active) | inactive | inactive | inactive | inactive
9 | COCC(=O)N(Cc1ccccc1-c1ccc(CNCCc2ccccc2)cc1)C1CCN(Cc2ccccc2)CC1 | 86% (active) | 39% | 1% | 94% (active) | inactive | inactive | inactive | inactive
10 | O=C(NC1CCC(N2CCC3(CC2)C(=O)NCN3c2ccccc2)CC1)c1cc2ccccc2[nH]1 (centres undefined) | 40% | -2% | 1% | 98% (active) | inactive | inactive | inactive | inactive
11 | O=C(O)c1ccc2nc(-c3ccc(-c4ccccc4)cc3)n(C3CCN(Cc4ccc(-c5ncc[nH]5)cc4)CC3)c2c1 | 99% (active) | 3% | 1% | 91% (active) | inactive | inactive | inactive | inactive
12 | COc1ccc2[nH]cc(C3CCN(Cc4ccc(NC(=O)c5ccc(-c6ccccc6)cc5)cc4)CC3)c2c1 | 72% (active) | 24% | -6% | 101% (active) | inactive | inactive | inactive | inactive
13 | CC(C)n1ncc2c(C(=O)Nc3ccc(C#N)c(Cl)c3)cc(C3CC3)nc21 | 15% | 20% | 2% | 93% (active) | inactive | inactive | inactive | inactive
14 | CC[C@H]1CN2CC[C@@H]1C[C@H]2[C@H](O)c1cc(-c2ccccc2)nc2ccc(O)cc12 | 99% (active) | 14% | -2% | 99% (active) | inactive | inactive | inactive | inactive
15 | O=C(NC1CCC(CN2CCC(c3c[nH]c4ccccc34)CC2)CC1)c1cc(-c2ccc(F)cc2F)ccc1O (centres undefined) | 101% (active) | 30% | 0% | 101% (active) | inactive | inactive | inactive | inactive
16 | Cc1[nH]c2cc(Cl)ccc2c1C1=CCN(CCCCC2(C)C(=O)Nc3c(F)cccc32)CC1 (centres undefined) | 74% (active) | 14% | 3% | 90% (active) | inactive | inactive | inactive | inactive
17 | CC(Cc1ccc([N+](=O)[O-])cc1)NCC(O)c1cccc(C(F)(F)F)c1 (centres undefined) | 92% (active) | -2% | -2% | 98% (active) | inactive | inactive | inactive | inactive
18 | Cc1c(C(=O)NC2CCC(CN3CCC(c4c[nH]c5ccccc45)CC3)CC2)cnn1-c1c(Cl)cc(Cl)cc1Cl (centres undefined) | 97% (active) | 53% (active) | 4% | 100% (active) | inactive | inactive | inactive | inactive
19 | CN(C)CCCOc1ccc(CN2CCC(c3c[nH]c4ccc(NCC5CCCCC5)cc34)CC2)cc1 | 99% (active) | 58% (active) | 3% | 99% (active) | inactive | inactive | inactive | inactive
20 | COc1ccc(C(=O)[C@H]2C[C@@H]2CN2CC=C(c3c[nH]c4cccc(Br)c34)CC2)cc1 | 67% (active) | 32% | -3% | 88% (active) | inactive | inactive | inactive | inactive
21 | CCCCCCc1cc(O)c2c3c(c(=O)oc2c1)CCN(C)C3 | 66% (active) | -6% | 4% | 99% (active) | inactive | inactive | inactive | inactive
22 | CCCCCCCN1[C@@H]2CC[C@H]1CC(CCOc1ccnc3ccc(OC)cc13)C2 (some centres undefined) | 88% (active) | 23% | -1% | 98% (active) | inactive | inactive | inactive | inactive
23 | O=C(c1cc(C(=O)NCc2ccc(Cl)cc2)c(=O)n(Cc2ccc(Cl)cc2)c1)c1cc(F)ccc1O | 2% | 7% | -2% | 93% (active) | inactive | inactive | inactive | inactive
